Test [1] is described as follows: optical density shifts of acrAB sulA E. coli – strain DRC41, OD650, 48 h, E. coli filamentation inducer project, primary screen (AID 1152).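 Note: E. coli MC1000 strain DRC41 lacking acrAB efflux pump and sulA.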 To be noted: higher = more signal, called active from +8 up or from −8 down.
Test [2] can be described thus: probe aLefty1 binding on compound microarray – biochemical, small-molecule microarray, 635/667 nm fluorescence, primary screen (AID 1153).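 Note: score merges spot fluorescence with signal-to-noise ratio from the scanned slide images.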 Particulars: higher = more signal.
Test [3] can be described thus: plasmodial surface anion channel blockers, osmotic lysis – cell-based, P. falciparum Indochina, OD700, 1 h, primary screen (AID 1154). Particulars: P. falciparum Indochina infected RBC osmotic lysis, higher = more signal, called active from +8 up or from −8 down.
Test [4] is described as follows: plasmodial surface anion channel blockers, osmotic lysis – cell-based, P. falciparum Indochina, OD700, 2 h, primary screen (AID 1155).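 Note: lysis reports solute entry through the parasite surface anion channel PSAC.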 Particulars: P. falciparum Indochina infected erythrocytes, higher = more signal, called active from +8 up or from −8 down.
The nature of test [5]: changes in parasitized red cell lysis, either direction – P. falciparum Indochina, OD700, 3 h, PSAC antagonist project, primary screen (AID 1156). Particulars: P. falciparum-infected erythrocytes, osmotic lysis, higher = more signal, called active from +8 up or from −8 down.
A short description of test [6]: plasmodial surface anion channel blockers, osmotic lysis – cell-based, P. falciparum Indochina, OD700, 18 h, primary screen (AID 1157). Particulars: P. falciparum Indochina infected erythrocytes, osmotic lysis OD700, 18 h; higher = more signal, called active from +8 up or from −8 down.
Test [7] can be described thus: S6 kinase pathway phospho-S6 level changes – cell-based, A549, cytoblot, luminescence, serum-stimulated, primary screen (AID 1158).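 Note: serum-stimulated A549 lung adenocarcinoma cells; signal is phosphorylated S6 detected by cytoblot immunostaining with HRP secondary.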 To be noted: 5 h, higher = more signal.
The target of test [8] is NADPH oxidase 2 (Homo sapiens) (UniProt P04839). The test is described as follows: compounds shifting NOX2 Amplex Red fluorescence – cell-based, HEK293-NOX2, PMA-stimulated, NOX inhibitor project, primary screen (AID 1159). Note: test concentration not given here. To be noted: 45 min, higher = more signal, called active from +8 up or from −8 down.
NADPH oxidase 2 (Homo sapiens), sequence (P04839 whole entry, looked up): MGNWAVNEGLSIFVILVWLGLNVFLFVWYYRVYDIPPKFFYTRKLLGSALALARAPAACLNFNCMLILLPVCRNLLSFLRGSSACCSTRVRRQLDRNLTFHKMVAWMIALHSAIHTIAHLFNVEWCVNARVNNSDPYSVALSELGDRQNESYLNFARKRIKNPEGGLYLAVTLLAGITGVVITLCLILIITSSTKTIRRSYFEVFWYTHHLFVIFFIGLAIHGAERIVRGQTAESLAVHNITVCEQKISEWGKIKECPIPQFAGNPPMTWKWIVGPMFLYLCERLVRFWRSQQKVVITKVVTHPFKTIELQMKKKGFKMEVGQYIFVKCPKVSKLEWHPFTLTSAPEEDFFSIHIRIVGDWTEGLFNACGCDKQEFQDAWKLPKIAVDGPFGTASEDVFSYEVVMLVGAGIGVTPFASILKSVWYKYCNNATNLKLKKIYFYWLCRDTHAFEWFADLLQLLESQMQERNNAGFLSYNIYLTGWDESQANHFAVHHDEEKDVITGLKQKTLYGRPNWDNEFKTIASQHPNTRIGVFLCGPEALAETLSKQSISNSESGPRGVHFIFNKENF
The target of test [9] is NADPH oxidase 4 (Homo sapiens) (UniProt Q9NPH5). The test is described as follows: compounds shifting NOX4 Amplex Red fluorescence – cell-based, HEK293-NOX4, tetracycline-induced, NOX inhibitor project, primary screen (AID 1160). To be noted: HEK293-NOX4, Amplex Red H2O2 fluorescence, 45 min; higher = more signal, called active from +8 up or from −8 down.
NADPH oxidase 4 (Homo sapiens), sequence (Q9NPH5 whole entry, looked up): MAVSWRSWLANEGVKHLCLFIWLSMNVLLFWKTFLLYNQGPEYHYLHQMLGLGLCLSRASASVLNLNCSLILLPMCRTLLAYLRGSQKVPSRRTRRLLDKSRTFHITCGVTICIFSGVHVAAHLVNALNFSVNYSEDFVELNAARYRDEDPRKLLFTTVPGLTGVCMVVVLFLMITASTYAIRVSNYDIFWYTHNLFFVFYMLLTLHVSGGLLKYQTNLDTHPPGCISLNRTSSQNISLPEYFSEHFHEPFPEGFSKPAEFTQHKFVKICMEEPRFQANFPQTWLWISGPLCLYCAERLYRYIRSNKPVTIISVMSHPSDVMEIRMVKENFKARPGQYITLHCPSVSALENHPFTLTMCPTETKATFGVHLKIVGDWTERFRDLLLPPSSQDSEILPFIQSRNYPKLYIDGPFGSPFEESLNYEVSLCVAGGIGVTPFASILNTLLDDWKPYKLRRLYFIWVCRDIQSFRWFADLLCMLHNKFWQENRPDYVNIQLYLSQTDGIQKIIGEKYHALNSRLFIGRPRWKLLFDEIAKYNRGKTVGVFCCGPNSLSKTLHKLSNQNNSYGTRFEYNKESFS
The target of test [10] is NADPH oxidase 5 (Homo sapiens) (UniProt Q96PH1). Put plainly: compounds shifting NOX5 Amplex Red fluorescence – cell-based, HEK293-NOX5, NOX inhibitor project, primary screen (AID 1161). Particulars: HEK293-NOX5, ionomycin, 45 min, higher = more signal.
NADPH oxidase 5 (Homo sapiens), sequence (Q96PH1 whole entry, looked up): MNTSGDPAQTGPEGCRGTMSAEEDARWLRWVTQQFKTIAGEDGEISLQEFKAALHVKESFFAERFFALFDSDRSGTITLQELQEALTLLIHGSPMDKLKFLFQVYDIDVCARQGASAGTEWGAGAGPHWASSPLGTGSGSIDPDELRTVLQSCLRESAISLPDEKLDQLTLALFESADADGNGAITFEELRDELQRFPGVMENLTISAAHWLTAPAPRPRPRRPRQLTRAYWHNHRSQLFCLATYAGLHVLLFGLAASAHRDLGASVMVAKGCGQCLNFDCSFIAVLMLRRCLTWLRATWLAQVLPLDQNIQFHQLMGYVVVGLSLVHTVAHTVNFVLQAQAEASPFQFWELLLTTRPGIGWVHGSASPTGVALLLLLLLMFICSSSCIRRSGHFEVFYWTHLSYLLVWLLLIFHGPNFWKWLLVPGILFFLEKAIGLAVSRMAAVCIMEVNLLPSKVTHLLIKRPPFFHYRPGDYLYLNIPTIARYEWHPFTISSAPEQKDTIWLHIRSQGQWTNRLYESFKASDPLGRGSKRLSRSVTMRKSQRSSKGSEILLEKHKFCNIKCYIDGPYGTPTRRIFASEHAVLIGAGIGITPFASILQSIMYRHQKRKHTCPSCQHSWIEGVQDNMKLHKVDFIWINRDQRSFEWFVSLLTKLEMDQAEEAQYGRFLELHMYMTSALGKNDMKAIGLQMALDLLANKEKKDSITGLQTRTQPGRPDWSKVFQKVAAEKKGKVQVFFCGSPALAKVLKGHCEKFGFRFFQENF
A short description of test [11]: compound effects on lung adenocarcinoma cell viability – A549, calcein-AM fluorescence, 48 h, basal, profiling panel (AID 1162). Note: test concentration not given here. Particulars: higher = more signal.
Test [12] is described as follows: compound effects on differentiated 3T3-L1 adipocyte viability – cell-based, 3T3-L1 adipocytes, calcein-AM fluorescence, 48 h, basal, profiling panel (AID 1163). Note: test concentration not given here. To be noted: 3T3-L1 adipocytes viability, higher = more signal.
Test [13] is described as follows: compound effects on hepatocellular carcinoma cell viability – HepG2, calcein-AM fluorescence, 48 h, basal, profiling panel (AID 1164). Note: test concentration not given here. To be noted: higher = more signal.
The nature of test [14]: compound effects on multiple myeloma cell viability – MM1S, calcein-AM fluorescence, 48 h, basal, profiling panel (AID 1165).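 Note: viability of MM1S multiple myeloma cells under basal unstimulated conditions; test concentration not given here.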 Particulars: higher = more signal.
Test [15] is described as follows: calcein-AM signal in unstimulated myeloma cells – cell-based, calcein-AM fluorescence, 48 h, PK04 Diversity Set, profiling panel (AID 1166).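 Note: cells grown under basal conditions without added stimulus; test concentration not given here.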 To be noted: RPMI8226 myeloma viability, higher = more signal.
A short description of test [16]: JC-1 mitochondrial signal, unstimulated HepG2 cells – cell-based, JC-1 fluorescence, 24 h, 100 nL compound, profiling panel (AID 1167). Note: test concentration not given here. To be noted: HepG2 mitochondrial potential, higher = more signal.
The nature of test [17]: JC-1 mitochondrial signal, unstimulated adipocytes – cell-based, JC-1 fluorescence, 3T3-L1 adipocytes, 24 h, 100 nL compound, profiling panel (AID 1168). Note: test concentration not given here. To be noted: JC-1 mitochondrial fluorescence, higher = more signal, called active from +8 up or from −8 down.
Test [18] is described as follows: JC-1 mitochondrial signal, unstimulated myeloma cells – cell-based, JC-1 fluorescence, RPMI8226, 24 h, 100 nL compound, profiling panel (AID 1169). Note: test concentration not given here. Particulars: JC-1 mitochondrial potential fluorescence, higher = more signal.
The nature of test [19]: JC-1 mitochondrial signal, unstimulated MM1S myeloma – cell-based, JC-1 fluorescence, 24 h, 100 nL compound, profiling panel (AID 1170). Note: test concentration not given here. Particulars: MM1S mitochondrial potential, higher = more signal.
Test [20] is described as follows: resazurin metabolic signal in A549 cells – cell-based, resazurin fluorescence, 24 h, PK04 Diversity Set, profiling panel (AID 1171). Note: test concentration not given here. Particulars: A549 viability, higher = more signal, called active from +8 up or from −8 down. On the technique in general: Alamar Blue is a resazurin reagent that responds to reducing activity.

Calls of active or inactive are those of the source.

Our source for the z-score and composite z-score values is PubChem BioAssay.

On to `COc1ccc(O[C@H]2C=C[C@@H](c3ccccc3)O[C@@H]2COC(=O)CCC(C)=NOC[C@@H](O)[C@H]2O[C@@H]3OC(C)(C)O[C@@H]3[C@H]2O)cc1`, for which the z-score was -1.89 (inactive) in test [1]; 4.09 (inactive) in test [3]; 1.12 (inactive) in [4]; 1.11 (inactive) in test [5]; 0.662 (inactive) in test [6]; 0.332 in [7]. Besides, the z-score was -1.42 (inactive) in test [8]; 0.0675 (inactive) in test [9]; -1.42 in [10]; 1.11 in test [11]; -0.519 in test [12]; 0.26 in [13]. Also, the z-score in test [14] is 0.152; in [15], -0.0547; in test [16], -0.42; in [17], 0.157 (inactive); in [18], -0.299; in test [19], -0.199. Also, the z-score in test [20] was 0.138 (inactive). This compound registered a composite z-score in [2] of 0.0004.

Regarding `Cc1ccc(S(=O)(=O)N[C@H]2COC(=O)CC=C[C@@H](C)COC(=O)CC=C[C@@H]2C)cc1`, the z-score in test [1] was 0.142 (inactive); in [3], 0.866 (inactive); in [4], -0.162 (inactive); in [5], -0.424 (inactive); in test [6], -0.014 (inactive); in test [7], -0.41. The z-score in test [8] is 0.225 (inactive); in [9], 0.684 (inactive); in test [10], 0.238; in [11], 0.409; in test [12], -0.203; in [13], 0.0995. For the same compound, the z-score in test [14] is 0.0438; in test [15] it was 0.219; in test [16], 0.247; in [17] it was -0.393 (inactive); in test [18], -0.0798; in test [19], -0.197. The z-score in [20] was 0.258 (inactive). In test [2], the composite z-score was -0.296.

On to `COc1cccc([C@H]2Oc3ccc(OC)cc3C(=NOC[C@@H](O)COCc3ccco3)[C@@H]2O)c1`, for which the z-score is -0.964 (inactive) in test [1]; 0.55 (inactive) in test [3]; -2.05 (inactive) in [4]; 0.135 (inactive) in test [5]; -2.01 (inactive) in [6]; 1.04 in test [7]. The z-score in test [8] is -0.262 (inactive); in test [9], 0.378 (inactive); in [10] it was -0.104; in test [11], 0.451; in test [12], 0.558; in [13], 0.819. The z-score in [14] was 0.667; in test [15], 0.414; in test [16], -0.959; in test [17], 0.461 (inactive); in [18], 0.431; in test [19], -0.751. In test [20], the z-score was -1.55 (inactive). The compound also registered a composite z-score in test [2] of -0.43.

For `O=C1CCCC=C1C(O)CCOC(c1ccccc1)(c1ccccc1)c1ccccc1` (stereo not given), the z-score was -1.03 (inactive) in test [1]; 1.52 (inactive) in [3]; -0.349 (inactive) in test [4]; -0.205 (inactive) in [5]; -0.217 (inactive) in test [6]; -0.0632 in [7]. Further, the z-score in test [8] was 1.69 (inactive); in [9], -1.48 (inactive); in test [10] it was -0.832; in test [11], -0.893; in test [12], -0.268; in test [13] it was -0.26. Also, the z-score was -3.43 in [14]; -3.62 in test [15]; -2.77 in [16]; -0.115 (inactive) in [17]; -0.879 in test [18]; -0.0919 in test [19]. In [20], the z-score was 0.418 (inactive). This compound yielded a composite z-score in test [2] of -0.0969.
